Measured values published in PubChem BioAssay (NCATS).
Inconclusive results are not listed. Activity calls are given as the source filed them. Calls follow the shape of the dose curve; as a rule, active = well fitted cell-killing curve with a large enough effect; inconclusive = small, poorly fitted or top-dose-only effect, or effect the other way; inactive = flat fitted curve, though single readings scatter.

Tests used:
Assay in all cases: Primary qHTS to identify gynecologic anti-cancer compounds using libraries of approved drugs and bioactive compounds (AID 1345084); also: nearly all actives have a fitted effect of over 55% in size
Es-2 = settings: Gynecologic cancer cell panel viability, ATPlite luminescence, 48 h; series mostly up to 57.5 µM
Summary of the method: (§1)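 Cells, 1,000 per well, were allowed to settle for 16 h at 37 C before compound addition. Five concentrations were tested for 48 h, and viability was read by ATPlite luminescence after 15 min at room temperature.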

HeLa = settings: Gynecologic cancer cell panel viability, ATPlite luminescence, 48 h; series mostly up to 57.5 µM
Summary of the method: as §1

Hek293T = settings: Gynecologic cancer cell panel viability, ATPlite luminescence, 48 h, control line for the selectivity index; series mostly up to 57.5 µM
Summary of the method: as §1

JEG-3 = settings: Gynecologic cancer cell panel viability, ATPlite luminescence, 48 h; series mostly up to 57.5 µM
Summary of the method: as §1

OV90 = settings: Gynecologic cancer cell panel viability, ATPlite luminescence, 48 h; series mostly up to 57.5 µM
Summary of the method: as §1

PA-1 = settings: Gynecologic cancer cell panel viability, ATPlite luminescence, 48 h; series mostly up to 57.5 µM
Summary of the method: as §1

SKOV3 = settings: Gynecologic cancer cell panel viability, ATPlite luminescence, 48 h; series mostly up to 57.5 µM
Summary of the method: as §1

Tov-21-G = settings: Gynecologic cancer cell panel viability, ATPlite luminescence, 48 h; series mostly up to 57.5 µM
Summary of the method: as §1

Tov112D = settings: Gynecologic cancer cell panel viability, ATPlite luminescence, 48 h; series mostly up to 57.5 µM
Summary of the method: as §1
% is scaled to controls: 0 for no effect and ±100 for the full control effect.

CC1=CC(=O)OC(C)(CC(C)(O)C(=O)O)C1 (configuration not stated)
inactive: Potency (Es-2) | Potency (HeLa) | Potency (Hek293T) | Potency (JEG-3) | Potency (OV90) | Potency (PA-1) | Potency (SKOV3) | Potency (Tov-21-G) | Potency (Tov112D)

CC1(C)CC2C(C1)C1(C)CCC13OC3(CO)C2O (configuration not stated)
inactive: Potency (Es-2) | Potency (HeLa) | Potency (Hek293T) | Potency (JEG-3) | Potency (OV90) | Potency (PA-1) | Potency (SKOV3) | Potency (Tov-21-G) | Potency (Tov112D)

COc1cc(C(O)C(CO)Oc2ccc(CCCO[C@@H]3O[C@@H](C)[C@H](O)[C@@H](O)[C@H]3O)cc2OC)ccc1O (some centres not stated)
inactive: Potency (Es-2) | Potency (HeLa) | Potency (Hek293T) | Potency (JEG-3) | Potency (OV90) | Potency (PA-1) | Potency (SKOV3) | Potency (Tov-21-G) | Potency (Tov112D)

CC1=CC(=O)C2C(C)(C)CC(O)CC2(C)C1CO (configuration not stated)
inactive: Potency (Es-2) | Potency (HeLa) | Potency (Hek293T) | Potency (JEG-3) | Potency (OV90) | Potency (PA-1) | Potency (SKOV3) | Potency (Tov-21-G) | Potency (Tov112D)

COc1ccc(/C=C/C(=O)O[C@@H]2[C@@H](O)[C@H](C)O[C@@H](OC3C4C=COC(O[C@@H]5O[C@H](CO)[C@@H](O)[C@H](O)[C@H]5O)C4C4(CO)OC34)[C@@H]2O)cc1OC (some centres not stated)
inactive: Potency (Es-2) | Potency (HeLa) | Potency (Hek293T) | Potency (JEG-3) | Potency (OV90) | Potency (PA-1) | Potency (SKOV3) | Potency (Tov-21-G) | Potency (Tov112D)

C[C@@H]1CC[C@]2(C(=O)O[C@@H]3O[C@H](CO)[C@@H](O)[C@H](O)[C@H]3O)CC[C@]3(C)C(=CCC4[C@@]5(C)C[C@@H](O)[C@H](O)C(C)(C)C5CC[C@]43C)C2[C@]1(C)O (some centres not stated)
inactive: Potency (Es-2) | Potency (HeLa) | Potency (Hek293T) | Potency (JEG-3) | Potency (OV90) | Potency (PA-1) | Potency (SKOV3) | Potency (Tov-21-G) | Potency (Tov112D)

CCC(C)(O)C(O)C(=O)OCc1ccc(O[C@@H]2O[C@H](CO)[C@@H](O)[C@H](O)[C@H]2O)cc1 (some centres not stated)
inactive: Potency (Es-2) | Potency (HeLa) | Potency (Hek293T) | Potency (JEG-3) | Potency (OV90) | Potency (PA-1) | Potency (SKOV3) | Potency (Tov-21-G) | Potency (Tov112D)

C[C@@H]1O[C@@H](O[C@H]2[C@H](O[C@H]3CC[C@@]4(C)C(CC[C@]5(C)C4CC=C4[C@@H]6CC(C)(C)CC[C@]6(C(=O)O)CC[C@]45C)[C@]3(C)CO)OC[C@H](O)[C@@H]2O)[C@H](O)[C@H](O[C@@H]2OC[C@@H](O)[C@H](O)[C@H]2O)[C@H]1O (some centres not stated)
inactive: activity change, negative = cytotoxicity (Es-2) -1.5% [at 11.6 µM] | activity change, negative = cytotoxicity (HeLa) 14.3% [at 11.6 µM] | activity change, negative = cytotoxicity (Hek293T) -9.01% [at 11.6 µM] | activity change, negative = cytotoxicity (JEG-3) -2.58% [at 11.6 µM] | activity change, negative = cytotoxicity (OV90) -5.88% [at 11.6 µM] | activity change, negative = cytotoxicity (PA-1) -2.5% [at 11.6 µM] | activity change, negative = cytotoxicity (SKOV3) -0.901% [at 11.6 µM] | activity change, negative = cytotoxicity (Tov-21-G) -4.57% [at 11.6 µM] | activity change, negative = cytotoxicity (Tov112D) 4.64% [at 11.6 µM]

C[C@@H]1O[C@@H](O[C@H]2[C@H](O)[C@@H](O)[C@H](OC[C@H]3O[C@@H](OC(=O)[C@]45CCC(C)(C)C[C@H]4C4=CCC6[C@@]7(C)C[C@H](O)[C@H](O[C@@H]8O[C@H](CO)[C@@H](O)[C@H](O)[C@H]8O)[C@@](C)(C(=O)O)C7CC[C@@]6(C)[C@]4(C)CC5)[C@H](O[C@@H]4O[C@H](CO)[C@@H](O)[C@H](O)[C@H]4O)[C@@H](O)[C@@H]3O)O[C@@H]2CO)[C@H](O)[C@H](O)[C@H]1O (some centres not stated)
inactive: activity change, negative = cytotoxicity (Es-2) 9.17% [at 6.55 µM] | activity change, negative = cytotoxicity (HeLa) 0.162% [at 6.55 µM] | activity change, negative = cytotoxicity (Hek293T) 3.11% [at 6.55 µM] | activity change, negative = cytotoxicity (JEG-3) -3.92% [at 6.55 µM] | activity change, negative = cytotoxicity (OV90) 0.564% [at 6.55 µM] | activity change, negative = cytotoxicity (PA-1) 15.2% [at 6.55 µM] | activity change, negative = cytotoxicity (SKOV3) 8.21% [at 6.55 µM] | activity change, negative = cytotoxicity (Tov-21-G) 6.93% [at 6.55 µM] | activity change, negative = cytotoxicity (Tov112D) 5.3% [at 6.55 µM]

O=C(O[C@@H]1O[C@H](CO)[C@@H](O)[C@H](O)[C@H]1O)c1c(O)cc(O)cc1/C=C/c1ccccc1
inactive: Potency (Es-2) | Potency (HeLa) | Potency (Hek293T) | Potency (JEG-3) | Potency (OV90) | Potency (PA-1) | Potency (SKOV3) | Potency (Tov-21-G) | Potency (Tov112D)

CC1CCC2(C)C(CC(O)C(O)C23CO3)C1(C)CCC1=CC(=O)OC1O (configuration not stated)
inactive: Potency (Es-2) | Potency (HeLa) | Potency (Hek293T) | Potency (JEG-3) | Potency (OV90) | Potency (PA-1) | Potency (SKOV3) | Potency (Tov-21-G) | Potency (Tov112D)

C=C1C[C@]23C[C@H]1CC[C@H]2[C@]1(C)CCC[C@@]2(CO)C(=O)O[C@H]([C@H]21)[C@@H]3O
inactive: Potency (Es-2) | Potency (HeLa) | Potency (Hek293T) | Potency (JEG-3) | Potency (OV90) | Potency (PA-1) | Potency (SKOV3) | Potency (Tov-21-G) | Potency (Tov112D)

COc1cc(C2Oc3c(OC)cc(/C=C/C(=O)OC[C@H]4O[C@@H](OC(C)(C)C(=O)O)[C@H](O)[C@@H](O)[C@@H]4O)cc3C2CO)ccc1O (some centres not stated)
inactive: Potency (Es-2) | Potency (HeLa) | Potency (Hek293T) | Potency (JEG-3) | Potency (OV90) | Potency (PA-1) | Potency (SKOV3) | Potency (Tov-21-G) | Potency (Tov112D)

CC(=O)O[C@@]1(C)C[C@@H](O)[C@]2(O)C=CO[C@@H](O[C@@H]3O[C@H](CO)[C@@H](O)[C@H](O)[C@H]3O)[C@@H]21
inactive: Potency (Es-2) | Potency (HeLa) | Potency (Hek293T) | Potency (JEG-3) | Potency (OV90) | Potency (PA-1) | Potency (SKOV3) | Potency (Tov-21-G) | Potency (Tov112D)

CC1=CC2(O)/C=C/C(C)(O)CC(O)/C=C/C(=O)OC23C(=O)NC(CC(C)C)C3C1C (configuration not stated)
inactive: Potency (Es-2) | Potency (HeLa) | Potency (Hek293T) | Potency (JEG-3) | Potency (OV90) | Potency (PA-1) | Potency (SKOV3) | Potency (Tov-21-G) | Potency (Tov112D)

O=C(O)CCc1cc2ccoc2cc1O[C@@H]1O[C@H](CO[C@@H]2OC[C@](O)(CO)[C@H]2O)[C@@H](O)[C@H](O)[C@H]1O
inactive: Potency (Es-2) | Potency (HeLa) | Potency (Hek293T) | Potency (JEG-3) | Potency (OV90) | Potency (PA-1) | Potency (SKOV3) | Potency (Tov-21-G) | Potency (Tov112D)

NCCCC[C@H](NC(=O)[C@@H]1Cc2ccccc2CN1C(=O)CCC(=O)c1ccccc1)C(=O)NCC(c1ccccc1)c1ccccc1
inactive: Potency (Es-2) | Potency (HeLa) | Potency (Hek293T) | Potency (JEG-3) | Potency (OV90) | Potency (PA-1) | Potency (SKOV3) | Potency (Tov-21-G) | Potency (Tov112D)

CC(=O)O[C@@H]1C[C@]2(C)[C@@]3(CCC4[C@@]5(C)CC[C@H](O[C@@H]6O[C@H](C(=O)O)[C@@H](O)[C@H](O[C@@H]7O[C@H](CO)[C@H](O)[C@H](O)[C@H]7O[C@@H]7O[C@@H](C)[C@H](O)[C@@H](O)[C@H]7O[C@@H]7OC[C@](O)(CO)[C@H]7O)[C@H]6O[C@@H]6O[C@H](CO)[C@H](O)[C@H](O)[C@H]6O)C(C)(C)C5CC[C@]42C)O[C@@H](O)[C@]12C3CC(C)(C)[C@@H](OC(=O)/C=C/c1ccc(O)c(O)c1)[C@@H]2OC(=O)/C=C/c1ccccc1 (some centres not stated)
inactive: activity change, negative = cytotoxicity (Es-2) -3.99% [at 6.55 µM] | activity change, negative = cytotoxicity (HeLa) 2.04% [at 6.55 µM] | activity change, negative = cytotoxicity (Hek293T) 0.066% [at 6.55 µM] | activity change, negative = cytotoxicity (JEG-3) -2.17% [at 6.55 µM] | activity change, negative = cytotoxicity (OV90) -7.75% [at 6.55 µM] | activity change, negative = cytotoxicity (PA-1) 24% [at 6.55 µM] | activity change, negative = cytotoxicity (SKOV3) 3.32% [at 6.55 µM] | activity change, negative = cytotoxicity (Tov-21-G) 17% [at 6.55 µM] | activity change, negative = cytotoxicity (Tov112D) 6.15% [at 6.55 µM]
